Results published in PubChem BioAssay (Tox21).
Inconclusive results are not listed. Where a call stands in place of a potency, no number is given. Active and inactive are the calls of the source. Unless noted, calls come from the whole dose curve; as a rule, active = well fitted curve in the direction sought with a large enough effect in the repeat runs; inconclusive = weak or mixed curves; inactive = no such curve, though single readings can be large; an effect the other way counts as inactive or inconclusive.

What was measured:
[1] = molecular target: Progesterone receptor (Homo sapiens) (UniProt P06401); assay: qHTS assay to identify small molecule agonists of the progesterone receptor (PR) signaling pathway (AID 1346784; calls by dose curve; note: nearly all actives have a fitted effect of over 30% in size; note: potency is the fitted concentration of half-maximal effect)
Method in brief: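 Compounds were tested for PR agonism in HEK 293T cells bearing a beta-lactamase gene under UAS control. Treatment lasted 16 hr at 37C; signal came from fluorescence of a FRET substrate.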

[2] = qHTS assay to identify small molecule antagonists of the TGF-beta/Smad signaling pathway - cell viability counter screen (AID 1346824); note: nearly all actives have a fitted effect of over 50% in size
Method in brief: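 SBE-bla HEK 293T cells were plated overnight at 37 C, then given compounds in DMSO plus TGF-beta1 (added as 0.25 ng/mL solution) for 5 hr. After the bla read, CellTiter-Glo was added to the same wells and luminescence read after 30 min at room temperature.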

[3] = qHTS assay to identify small molecule agonists of the TGF-beta/Smad signaling pathway - cell viability counter screen (AID 1346829); note: top concentration of the series differs between compounds; nearly all actives have a fitted effect of over 45% in size
Method in brief: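 Same-well cytotoxicity: CellTiter-Glo added after the 2 hr room-temperature beta-lactamase substrate step, luminescence measured 30 min later; cells had 5 hr of compound at 37 C.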

[4] = qHTS assay to identify small molecule agonists of the TGF-beta/Smad signaling pathway (AID 1346859; active = well fitted activation curve with a large enough effect in the signal ratio in the repeat runs, not every such curve was filed as active; the % refers to the signal ratio; note: series mostly up to about 77 µM)
Method in brief: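 Each well held 4,000 SBE-bla HEK 293T cells incubated overnight before compound addition; 5 hr later the cleavable FRET substrate went on for 2 hr at room temperature, and fluorescence was read at two emissions.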

[5] = qHTS assay to identify small molecule antagonists of the progesterone receptor (PR) signaling pathway - cell viability counter screen (AID 1346798); note: nearly all actives have a fitted effect of over 50% in size; note: potency is the fitted concentration of half-maximal effect
Method in brief: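 Following a 4 hr attachment, PR-UAS-bla HEK293T cells in charcoal-stripped FBS medium were exposed to compounds with R5020 for 16 hr; CellTiter-Glo was added and luminescence read after 30 min at room temperature.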

[6] = qHTS assay to identify small molecule agonists of the progesterone receptor (PR) signaling pathway - cell viability counter screen (AID 1346799; calls by dose curve; note: nearly all actives have a fitted effect of over 45% in size; note: potency is the fitted concentration of half-maximal effect)
Method in brief: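 Here, 3,000 PR-UAS-bla HEK293T cells per well were treated with compounds for 16 hr after a 6 hr preincubation at 37C and 5% CO2; cell viability is the CellTiter-Glo luminescence signal.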

[7] = molecular target: Thyrotropin-releasing hormone receptor (Homo sapiens) (UniProt P34981); assay: qHTS assay to identify small molecule antagonists of the thyrotropin-releasing hormone receptor (TRHR) signaling pathway (AID 1346877; active = well fitted inhibition curve with a large enough effect in the repeat runs, not every such curve was filed as active; note: series mostly up to about 51 µM)
Method in brief: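 Overnight-plated (18 h, 37 °C) HEK293 cells expressing TRHR were dye-loaded 2 h, treated with compound, then stimulated with TRH at 1 nM final. Fluorescence intensity was captured every second for 3 min.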

[8] = molecular target: Thyrotropin-releasing hormone receptor (Homo sapiens) (UniProt P34981); assay: qHTS assay to identify small molecule agonists of the thyrotropin-releasing hormone receptor (TRHR) signaling pathway (AID 1346891; calls by dose curve; note: series mostly up to about 58 µM)
Method in brief: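 Screening of agonists relied on calcium signalling in HEK293 cells expressing human TRHR: dye loading 2 h at 37 °C preceded compound addition and a 3-min fluorescence time course.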

[9] = Human pregnane X receptor (PXR) small molecule agonists, qHTS cell viability counter screen (AID 1346977); note: nearly all actives have a fitted effect of over 50% in size; note: potency is the fitted concentration of half-maximal effect
Method in brief: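 Tox21 qHTS format; PXR-Luc HepG2, 2,000/well, charcoal-stripped FBS 5%. Cpd exposure 24hr. Read: CellTiter-Fluor fluorescence, multiplexed with luciferase.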

[10] = molecular target: Progesterone receptor (Homo sapiens) (UniProt P06401); assay: qHTS assay to identify small molecule antagonists of the progesterone receptor (PR) signaling pathway (AID 1346795; active = well fitted inhibition curve with a large enough effect in the signal ratio in the repeat runs, not every such curve was filed as active; the % refers to the signal ratio; note: potency is the fitted concentration of half-maximal effect)
Method in brief: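 In HEK293T cells bearing the PR-UAS-bla reporter, compound effects on promegestone-driven (1 nM) beta-lactamase expression are assessed after 16 hr using a fluorescent FRET substrate incubated 2 hr at room temperature.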

Chain of Progesterone receptor (Homo sapiens) (P06401 whole entry, looked up): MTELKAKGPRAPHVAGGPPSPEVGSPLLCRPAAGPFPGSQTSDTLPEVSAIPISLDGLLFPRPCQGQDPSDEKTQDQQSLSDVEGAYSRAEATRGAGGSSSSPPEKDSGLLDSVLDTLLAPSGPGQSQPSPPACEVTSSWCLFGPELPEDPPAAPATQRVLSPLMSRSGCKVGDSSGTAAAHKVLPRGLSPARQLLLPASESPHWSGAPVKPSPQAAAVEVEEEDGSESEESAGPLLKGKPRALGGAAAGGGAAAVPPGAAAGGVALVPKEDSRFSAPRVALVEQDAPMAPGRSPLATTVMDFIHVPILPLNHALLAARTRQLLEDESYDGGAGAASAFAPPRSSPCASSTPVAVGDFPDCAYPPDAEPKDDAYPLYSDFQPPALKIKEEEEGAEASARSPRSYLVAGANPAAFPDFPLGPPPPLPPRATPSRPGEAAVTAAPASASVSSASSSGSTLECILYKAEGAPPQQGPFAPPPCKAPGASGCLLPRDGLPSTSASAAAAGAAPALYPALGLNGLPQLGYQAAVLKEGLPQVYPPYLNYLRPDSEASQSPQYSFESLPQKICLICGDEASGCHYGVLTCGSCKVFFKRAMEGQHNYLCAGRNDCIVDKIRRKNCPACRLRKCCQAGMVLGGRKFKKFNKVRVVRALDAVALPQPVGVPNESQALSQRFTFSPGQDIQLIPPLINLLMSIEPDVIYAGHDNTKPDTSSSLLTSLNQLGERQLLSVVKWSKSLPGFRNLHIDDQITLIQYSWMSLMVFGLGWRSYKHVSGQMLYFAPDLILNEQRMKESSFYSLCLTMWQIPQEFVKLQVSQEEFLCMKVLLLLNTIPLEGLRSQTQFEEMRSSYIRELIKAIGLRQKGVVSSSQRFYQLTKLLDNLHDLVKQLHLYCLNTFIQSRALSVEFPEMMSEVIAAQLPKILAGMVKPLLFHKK
Chain of Thyrotropin-releasing hormone receptor (Homo sapiens) (P34981 whole entry, looked up): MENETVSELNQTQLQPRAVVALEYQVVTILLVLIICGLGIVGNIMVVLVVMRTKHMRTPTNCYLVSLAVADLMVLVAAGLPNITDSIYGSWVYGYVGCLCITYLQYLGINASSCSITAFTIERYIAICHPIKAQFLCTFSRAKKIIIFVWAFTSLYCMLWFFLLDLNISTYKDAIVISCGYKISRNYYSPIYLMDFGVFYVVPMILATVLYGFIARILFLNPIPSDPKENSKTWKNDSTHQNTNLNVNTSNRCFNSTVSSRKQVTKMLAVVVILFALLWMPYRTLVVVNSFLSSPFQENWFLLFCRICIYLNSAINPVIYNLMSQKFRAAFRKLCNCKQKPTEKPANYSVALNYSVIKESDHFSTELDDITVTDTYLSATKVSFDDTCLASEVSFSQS

Row | SMILES | Potency [1] | outcome [2] | outcome [3] | outcome [4] | Potency [5] | Potency [6] | outcome [7] | Potency [8] | Potency [9] | Potency [10]
1 | NC(=O)N(O)[C@@H]1C=C[C@H](Oc2cccc(Oc3ccc(F)cc3)c2)C1 | inactive | inactive | inactive | inactive |  |  |  |  |  | 
2 | Nc1ccc(Cl)cc1[N+](=O)[O-] | inactive |  | inactive | inactive | inactive | inactive | inactive | inactive |  | 
3 | CC(C)c1nnc2ccc(-c3ocnc3-c3cc(F)ccc3F)cn12 | inactive | inactive | inactive |  |  |  | inactive | inactive |  | 
4 | CC(Cl)C(Cl)Cl (stereo not drawn) | inactive | inactive | inactive | inactive |  |  | inactive | inactive | inactive | 
5 | O=C(Nc1ccccc1)Nc1ccccc1 | inactive | inactive |  | inactive | inactive | inactive | inactive | inactive | inactive | 
6 | COc1ccc(C(=O)c2cccc(O)c2)c(OC)c1 | inactive | inactive | inactive | inactive |  |  | inactive | inactive | inactive | 
7 | COC(OC)(C(=O)c1ccccc1)c1ccccc1 | inactive | inactive |  | inactive | inactive | inactive | inactive | inactive | inactive | 
8 | CCOC(=O)[C@@H](C)Oc1ccc(Oc2nc3ccc(Cl)cc3o2)cc1 | inactive | inactive | inactive | inactive | inactive |  | inactive | inactive | inactive | 
9 | CNCCCC1c2ccccc2C=Cc2ccccc21 | inactive | inactive | inactive | inactive | 21.1 µM (active) | 10.6 µM (active) | inactive | inactive | 29.8 µM (active) | 
10 | CCOC(=O)C(C)Oc1ccc(Oc2nc3ccc(Cl)cc3o2)cc1 (stereo not drawn) | inactive | inactive | inactive | inactive | inactive |  | inactive | inactive | inactive | 
11 | CC[C@@H]([C@H](C)O)n1ncn(-c2ccc(N3CCN(c4ccc(OC[C@@H]5CO[C@@](Cn6cncn6)(c6ccc(F)cc6F)C5)cc4)CC3)cc2)c1=O | inactive |  |  | inactive | 16.8 µM (active) |  | inactive | inactive |  | 
12 | CCNC(=O)N1CCN(CCCC(c2ccc(F)cc2)c2ccc(F)cc2)CC1 | inactive | inactive | inactive | inactive | inactive |  | inactive | inactive | 13.3 µM (active) | 
13 | CCCCCCCCCCCCCCC[C@H](O)[C@@H](N)CO | inactive | inactive | inactive | inactive |  | inactive | inactive | inactive | inactive | 
14 | Cc1ccc(Nc2nccc(N(C)c3ccc4c(C)n(C)nc4c3)n2)cc1S(N)(=O)=O | inactive | inactive | inactive | inactive |  |  | inactive | inactive |  | 
15 | CSc1ccc(Oc2ccc(S(N)(=O)=O)cc2CN(C)C)cc1C | inactive | inactive | inactive | inactive |  | inactive | inactive | inactive |  | 
16 | C[C@]12CCC(=O)C=C1C=C[C@@H]1[C@@H]2CC[C@@]2(C)[C@H]1CC[C@@]21CCC(=O)O1 | 1.68 µM (active) | inactive | inactive |  |  |  | inactive | inactive | inactive | 
17 | COC(=O)Nc1nc2ccc(C(=O)c3cccs3)cc2[nH]1 | inactive | inactive |  | inactive |  |  |  |  |  | 
18 | C[C@@H]1C[C@H]2[C@@H]3CCC4=CC(=O)C=C[C@]4(C)[C@@]3(F)[C@@H](O)C[C@]2(C)[C@H]1C(=O)CO |  | inactive | inactive | inactive | inactive |  | inactive | inactive | inactive | inactive
19 | COc1ccc(CCC(=O)c2c(O)cc(O[C@@H]3O[C@H](CO)[C@@H](O)[C@H](O)[C@H]3O[C@@H]3O[C@@H](C)[C@H](O)[C@@H](O)[C@H]3O)cc2O)cc1O |  | inactive |  | inactive | inactive | inactive | inactive | inactive | inactive | inactive
20 | Cc1ccc(/C=N/n2c(-c3ccccc3)csc2=S)cc1 | inactive |  |  | inactive |  |  | inactive | inactive |  | 
21 | CCCC1C(CC)=CC(CC)=CN1c1ccccc1 (stereo not drawn) |  | inactive | inactive | inactive |  |  |  |  |  | 27.3 µM (active)
22 | CCC(C(=O)OCCN(CC)CC)c1ccccc1 (stereo not drawn) |  | inactive | inactive | inactive |  |  | inactive | inactive | inactive | inactive
23 | CC(=O)OCC(=O)[C@H]1CC[C@H]2[C@@H]3CCC4=CC(=O)CC[C@]4(C)[C@H]3CC[C@]12C |  | inactive | inactive | inactive | inactive |  | inactive | inactive | inactive | inactive
